# Laboratory results: PubChem BioAssay
# Results with a measured potency or affinity are listed apart. Results filed as inconclusive are left out. Activity calls are given as the source filed them.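 How the source made its calls: active means falling signal with fitted half-maximal potency no higher than twice the top valid tested dose; inconclusive means poor fit quality, or flat fit spanning -70% to -30%; inactive means potency over limit, rising signal, or flat fit inside 30%.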
# Experiment: fungal growth arrest, C. neoformans – Alamar Blue, cherry-picks, dose response (AID 686998)
# Conditions: Cryptococcus neoformans growth, 24 h; series mostly up to 35 µM
row,SMILES,outcome
1,C[C@H]1CCCCO[C@H](CN(C)C(=O)Nc2ccc(F)cc2)[C@@H](C)CN([C@@H](C)CO)C(=O)c2cc(NS(=O)(=O)c3ccc(Cl)cc3)ccc2O1,inactive
2,C[C@@H]1CN([C@@H](C)CO)C(=O)CCCn2cc(nn2)CO[C@@H]1CN(C)C(=O)NC1CCCC1,inactive
3,CNC(=O)C[C@H]1CC[C@H]2[C@@H](COc3ccc(NC(=O)Nc4cccc(C#N)c4)cc3C(=O)N2C)O1,inactive
4,CCC(=O)N(C)C[C@H]1Oc2cc(-c3ccccc3)ccc2S(=O)(=O)N([C@H](C)CO)C[C@H]1C,inactive
5,CCCNC(=O)Nc1ccc2c(c1)C(=O)N(C)C[C@H](OC)[C@@H](C)CN(C(=O)CC)[C@@H](C)CO2,inactive
6,O=C(CN1CCOCC1)N1CC[C@@H]2[C@@H](CO)Nc3ccc(-c4ccccc4F)cc3[C@@H]21,inactive
7,CN1C(=O)c2cc(NC(=O)Nc3ccc(Cl)cc3)ccc2OC[C@H]2O[C@@H](CC(=O)NCCN3CCCCC3)CC[C@@H]21,inactive
8,CC(C)NC(=O)Nc1ccc2c(c1)CC(=O)N([C@H](C)CO)C[C@H](C)[C@H](CN(C)S(=O)(=O)c1ccc(Cl)cc1)O2,inactive
9,COCC(=O)N(C)C[C@@H]1Oc2ncc(C#CCC3CCCC3)cc2C(=O)N([C@@H](C)CO)C[C@H]1C,inactive
10,CO[C@@H](CN(C)Cc1cc(F)ccc1F)[C@@H](C)CN([C@H](C)CO)S(=O)(=O)c1ccc(F)cc1,inactive
11,C[C@@H]1CN([C@H](C)CO)C(=O)c2cc(/C=C/c3ccccc3)cnc2O[C@@H]1CN(C)S(C)(=O)=O,inactive
12,Cc1cc(C)c(NC(=O)C2CCCN2CCO)c(C)c1 (centres undefined),inactive
13,CCCNC(=O)[C@@H]1[C@@H](CO)[C@@H]2Cn3c(cccc3=O)[C@H]1N2C(=O)Nc1cc(F)ccc1F,inactive
14,C[C@H]1CN([C@@H](C)CO)C(=O)c2cccc(NS(=O)(=O)c3cn(C)cn3)c2O[C@@H]1CN(C)CC1CCCCC1,inactive
15,Cc1ccc(C2=NN(C(=O)c3ccc(Br)o3)C(c3ccc(C)cc3)C2)cc1 (centres undefined),inactive
16,C[C@@H]1CN([C@@H](C)CO)S(=O)(=O)c2ccc(C#CC3CC3)cc2O[C@H]1CN(C)CC1CCOCC1,inactive
17,COCCNC(=O)C[C@H]1C=C[C@@H](NS(=O)(=O)c2ccc(C)cc2)[C@H](CO)O1,inactive
18,C[C@@H]1CCCCO[C@H](CN(C)Cc2ccncc2)[C@@H](C)CN([C@@H](C)CO)C(=O)c2cc(NC(=O)Nc3ccccc3)ccc2O1,inactive
19,C[C@@H]1CN([C@@H](C)CO)C(=O)Cc2cc(NC(=O)Nc3cccc4ccccc34)ccc2O[C@@H]1CN(C)S(=O)(=O)c1cccs1,inactive
20,CNC[C@@H]1Oc2cc(Br)ccc2S(=O)(=O)N([C@H](C)CO)C[C@H]1C,inactive

row,SMILES,outcome
1,C[C@@H]1CN([C@H](C)CO)S(=O)(=O)c2ccc(C#Cc3ccc(F)cc3)cc2O[C@H]1CN(C)C(=O)NC1CCCC1,inactive
2,CC1CCCCN1C(=O)CSc1nc(C2CC2)nc2c1cnn2-c1ccccc1 (centres undefined),inactive
3,O=C(c1cccc(Br)c1)N1CCN(c2ccccn2)CC1,inactive
4,CC(=O)NNC(=O)CSc1nnc(-c2ccccc2)c(-c2ccccc2)n1,inactive
5,C[C@H](CO)N1C[C@H](C)[C@H](CN(C)C(=O)Nc2ccc3c(c2)OCO3)Oc2ncc(-c3ccc(F)cc3)cc2C1=O,inactive
6,O=C(Nc1ccccc1)N1CCCCN2[C@H](CO)[C@@H](c3ccc(C#CC4CC4)cc3)[C@@H]2C1,inactive
7,CCCN1C[C@H](C)[C@@H](OC)CN(C)C(=O)c2cc(NC(=O)c3cccc(F)c3)ccc2OC[C@H]1C,inactive
8,CCC(=O)N[C@@H]1C=C[C@H](CC(=O)NCC2CCCCC2)O[C@H]1CO,inactive
9,O=C(C1CCOCC1)N1CC[C@@H]2[C@H]1c1cc(Br)ccc1N[C@@H]2CO,inactive
10,O=C(C[C@H]1CC[C@@H](NC(=O)c2ccc3c(c2)OCO3)[C@@H](CO)O1)NCc1ccc(F)cc1,inactive
11,O=C(C[C@H]1CC[C@H]2[C@@H](COC[C@@H](O)CN2C(=O)c2ccc(F)cc2)O1)N1CCOCC1,inactive
12,COc1cccc(-c2cn(CC[C@@H]3CC[C@H](NC(C)=O)[C@@H](CO)O3)nn2)c1,inactive
13,CC1=C(C(=O)OCc2ccccc2)C(c2ccccc2)NC(=O)N1 (centres undefined),inactive
14,CC(C)NC(=O)N1CC[C@@H]2[C@@H](CO)N(C)c3ccc(-c4cccc(F)c4)cc3[C@@H]21,inactive
15,CC(C)CC#Cc1ccc2c(c1)O[C@@H](CN(C)C(=O)C1CCC1)[C@@H](C)CN([C@H](C)CO)S2(=O)=O,inactive
16,C[C@@H]1CN([C@@H](C)CO)C(=O)c2cc(NS(=O)(=O)c3ccc(F)cc3)ccc2O[C@@H](C)CCCCO[C@H]1CN(C)S(=O)(=O)c1ccc(F)cc1,inactive
17,Cc1cc(C)c(NC(=O)C(C)N2CCCCCC2)c(C)c1 (centres undefined),inactive
18,COc1ccc(NC(=O)Nc2ccc3c(c2)C(=O)N([C@@H](C)CO)C[C@@H](C)[C@H](CN(C)C(=O)Cc2ccccc2)OCCCC[C@H](C)O3)cc1,inactive
19,COCC#Cc1cnc2c(c1)C(=O)N([C@H](C)CO)C[C@H](C)[C@H](CN(C)C(=O)C1CC1)O2,inactive
